Screens deposited in PubChem by National Center for Advancing Translational Sciences (NCATS).
The list is not random: actives were taken first. Their share in the collection is about 21%.
HCV inh – blocks hepatitis C virus; Huh7.5.1 HCVcc-Cre infection, luciferase reporter, 44 h; 340,000 tested, 3.4% active; AID 651820; Potency, µM (top dose mostly 41.8 µM), actives largely listed as inhibitors
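HCVcc-Cre virus at an moi near 0.5 was added right after compound to cells cultured 4 h from seeding (1,000 cells/well). Luciferase activity was determined 44 h later, 15 min after substrate addition at RT.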
HCMV inh – inhibitors of human cytomegalovirus | HFF cells, HCMV-luciferase reporter, 72 h; active compounds read low | 410,000 tested, 4.5% active | AID 1259415 | activity change, negative = inhibition, % at 57.5 µM; in the data active = activity change below about -60%; inconclusive = no clear call, values can overlap the other calls; inactive = above about -39%
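Human foreskin fibroblasts infected with luciferase-reporter HCMV at MOI 1 PFU/cell, compounds at two doses. Luciferase measured 72 h post infection; normalized to buffer-only basal and Salinomycin (10uM) controls.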
Pf growth 48h – P. falciparum growth inhibition at 48 hours (one generation). 310,000 tested, 5.9% active. Potency, µM (doses to about 28.7 µM), most hits filed as inhibitors. P. falciparum luciferase growth in erythrocytes, 48 h
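Read-out is firefly luciferase luminescence from an integrated reporter in P. falciparum, so falling signal marks reduced parasite growth. Infected erythrocytes were at 2% hematocrit and 0.1% parasitemia (final) in Albumax-supplemented RPMI 1640.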
Pf growth 96h – P. falciparum growth inhibition at 96 hour, primary screen for plastid delayed-death inhibitors; P. falciparum luciferase reporter growth, 96 h; Potency, µM (top dose mostly 28.7 µM), most hits filed as inhibitors; 320,000 tested, 6.9% active; AID 504834
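Luminescence readout: decreased luciferase signal marks inhibited growth of reporter-expressing P. falciparum in infected red cells (2% hematocrit, 0.05% parasitemia final), exposed to compound two generations (96 h, 37 C, 5% CO2).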
CHX counter – affects cycloheximide protein synthesis inhibition readout, counter-screen; max response, %; 300,000 tested, 12% active; AID 2314; cell reporter, cycloheximide protein synthesis inhibition counterscreen; in the data active = max response mostly above about 13%, no sharp cut-off; inactive = mostly below about 14%; also: read at 38.3 µM for the half of the compounds with a filed dose
Shiga inhibitor – Shiga toxin inhibition; Vero cells, Shiga toxin protein synthesis inhibition reporter; inhibition, % at 38.7 µM; 290,000 tested, 9.2% active; in the data active = inhibition mostly above about 28%, no sharp cut-off; inactive = mostly below about 43%
Large screens that a line does not name were inactive; ! = not active in a repeat. Unless noted, calls follow the shape of the dose curve; as a rule, active = well fitted inhibition curve with a large enough effect; inconclusive = small, poorly fitted or top-dose-only effect, or another doubt; inactive = no such curve, though single readings can be large or run the other way.

O=S(=O)(Nc1ccncc1)c1cc(Cl)c(Cl)cc1Cl	Pf growth 96h 7.4µM
CC(C)c1ccc(Cc2cnc(NC(=O)c3ccc4c(c3)CC(c3ccccc3)OC4=O)s2)cc1 (stereo not drawn)	none (no result: HCV inh, Pf growth 48h, Pf growth 96h, CHX counter, Shiga inhibitor)
Cc1cc(NC(=O)c2ccc([N+](=O)[O-])o2)ccc1NC(=O)c1ccco1	HCV inh inconclusive, HCMV inh -85, Pf growth 48h 8.3µM, CHX counter 36, Shiga inhibitor 97
CC1(C)CC(=O)C=C(c2ccc(I)cc2)C1	HCV inh inconclusive, Pf growth 48h 4.7µM, Pf growth 96h inconclusive (no result: CHX counter, Shiga inhibitor)
Cc1ccc2c(N)c(C#N)sc2n1	CHX counter 22
Cc1nnc(Nc2ccc3c(c2)ncn3C)c2ccccc12	HCV inh inconclusive, Pf growth 48h inconclusive
CCN(CC(=O)NC1CCS(=O)(=O)C1)S(=O)(=O)c1cc(C)ccc1C (stereo not drawn)	HCV inh inconclusive (no result: CHX counter, Shiga inhibitor)
Cc1cccn2c(=O)c3cc(C(=O)O)n(C)c3nc12	none
O=C(CSc1nnc2scc(-c3ccccc3)n12)Nc1nsc(-c2ccccc2)n1	HCV inh 11µM!, HCMV inh inconclusive
CC(C)Oc1ccc(CNC(=O)c2ccc(CN3CC(=O)N4CCCCC4C3=O)cc2)cc1 (stereo not drawn)	none (no result: HCV inh, Pf growth 48h, Pf growth 96h, CHX counter, Shiga inhibitor)
Cc1ccc(S(=O)(=O)N(Cc2n[nH]c(=S)n2-c2ccccc2)c2ccccc2)cc1	Pf growth 48h 2.33µM, Pf growth 96h inconclusive
O=c1cc(CSc2nnc(-c3cccs3)n2Cc2ccccc2)nc2sc3ccccc3n12	HCV inh inconclusive, HCMV inh -93, Pf growth 48h inconclusive
COc1cccc(C2=CC(c3ccccc3)n3ncnc3N2)c1 (stereo not drawn)	Pf growth 48h inconclusive, Pf growth 96h inconclusive (no result: HCV inh, HCMV inh)
O=C(C/C=N\OCc1ccc([N+](=O)[O-])cc1)Nc1ccc(Br)cc1	HCMV inh -66
Cc1ccc(S(=O)(=O)N(Cc2n[nH]c(=S)n2-c2ccccc2)c2cccc(Cl)c2)cc1	HCMV inh inconclusive, Pf growth 48h inconclusive
C=CCN1C(=O)C(CC(=O)O)SC1=Nc1ccc(C(=O)O)cc1 (stereo not drawn)	none
CCn1c(SCC(N)=O)nc2cc(S(=O)(=O)N3CCOCC3)ccc21	none
Clc1ccc2c(c1)C(C1=NCCN1)c1ccccc1CS2 (stereo not drawn)	HCV inh inconclusive, Pf growth 48h inconclusive
CCOc1ccc(C2C(C#N)=C(N)N(c3sc4c(c3C#N)CCCC4)C3=C2C(=O)CCC3)cc1 (stereo not drawn)	HCV inh inconclusive, Pf growth 48h inconclusive, Pf growth 96h inconclusive
NC(=O)C1CCN(C(=O)c2cccc(S(=O)(=O)N3CCc4ccccc4C3)c2)CC1	none
CCOc1ccc(OCC)c(NC(=O)CN2CCN(c3cccc(C)c3)C(C)C2)c1 (stereo not drawn)	HCV inh 8.91µM, Pf growth 48h 13.1µM, Pf growth 96h inconclusive
CC(=O)Nc1ccc(NC(=O)c2cccc(S(=O)(=O)N(C)C3CCCCC3)c2)cc1	HCV inh inconclusive, Pf growth 48h 7.4µM, Pf growth 96h inconclusive (no result: CHX counter, Shiga inhibitor)
Cc1ccc(C(=O)O/N=C(\N)c2cccnc2)cc1[N+](=O)[O-]	CHX counter 77.7, Shiga inhibitor 18.4
Cc1ccc2c(cnn2C(=O)CCCC(=O)NCc2ccc(F)cc2)c1	CHX counter 11, Shiga inhibitor 26
CCC(NC(=O)c1ccccc1NC(=O)c1ccccc1)C(=O)OC (stereo not drawn)	Pf growth 48h 2.08µM
CCC(C)c1c(O)nc(SCC(=O)N2CCCCCC2)[nH]c1=O (stereo not drawn)	Pf growth 48h inconclusive
O=C(CSc1nc2ccccc2s1)N1c2ccccc2Sc2ccccc21	HCV inh inconclusive, Pf growth 48h inconclusive
Nc1c(C(=O)O)sc2nc3c(cc12)CCCC3	none
C=Cc1ccc(Cn2nc(-c3ccc(C)cc3)ccc2=O)cc1	none
CCn1c(SCC(=O)c2cccs2)nnc1-c1ccco1	CHX counter 39, Shiga inhibitor 87
CC(C)Oc1ccc(S(=O)(=O)N2CCOCC2)cc1NC(=O)c1cccc(S(=O)(=O)N2CCCC2)c1	none (no result: Pf growth 48h, Pf growth 96h, CHX counter, Shiga inhibitor)
Cc1ccc(NC(=O)c2cccnc2C(=O)O)nc1	none
Cc1ccc2c(c1)CCCN2C(=O)Nc1ccc2c(c1)OCO2	Pf growth 96h inconclusive, CHX counter 46, Shiga inhibitor 30
O=C(CCCCCBr)N1CCC(CC2CC(c3cccc(Br)c3)=NO2)(C(=O)NCC2CCCCC2)CC1 (stereo not drawn)	Pf growth 48h inconclusive, Pf growth 96h 5.22µM
C=CCN(CC=C)C(=O)c1ccc(OC2CCN(C(C)=O)CC2)c(OC)c1	Pf growth 48h inconclusive, Pf growth 96h 2.9µM
Cc1ccc(Cl)cc1N1CCN(C(=O)c2cc(S(=O)(=O)N3CCCCCC3)cn2C)CC1	none (no result: HCV inh, Pf growth 48h, Pf growth 96h, CHX counter, Shiga inhibitor)
Cc1ccc(Nc2cc(Cl)nc(N)n2)c([N+](=O)[O-])c1	HCV inh inconclusive (no result: Pf growth 48h, Pf growth 96h, CHX counter, Shiga inhibitor)
N=c1n(CCN2CCOCC2)c2ccccc2n1CC(O)COc1ccccc1 (stereo not drawn)	none
Cc1ccc(C(C(=O)NC2CCCC2)N(C(=O)Cc2cccs2)c2ccc(C)c(C)c2)o1 (stereo not drawn)	HCV inh inconclusive, Pf growth 48h 10µM, Pf growth 96h 10µM
CCN(CC(=O)NCc1ccncc1)S(=O)(=O)c1ccc(OC)cc1	none
Cc1cccc(NC(=O)CN2CCSc3ccccc32)c1	CHX counter 34, Shiga inhibitor 49
O=C(Nc1cccc(C(=O)N2CCOCC2)c1)c1cncc(Br)c1	HCV inh inconclusive (no result: Pf growth 96h)
O=C(N/N=C/c1ccccc1[N+](=O)[O-])C(=O)N1CCCC1	CHX counter 20.0, Shiga inhibitor 51.7
